Results: PubChem BioAssay AID1458 (National Center for Advancing Translational Sciences (NCATS), 2008)
Screen size: about 210,000 compounds; about 5,900 (2.8%) were called active. Inconclusive results (about 5%) are left out. What follows is part of a selection rich in actives, with near analogues and random picks from the rest. Values without a mark were called inactive. Calls follow the shape of the dose curve; as a rule, active = well fitted activation curve with a large enough effect; inconclusive = small, poorly fitted or top-dose-only effect; inactive = no such curve, though single readings can be large or run the other way.

assay: qHTS Assay for Enhancers of SMN2 Splice Variant Expression; conditions: HEK293 SMN2-luciferase splicing reporter, luminescence, 30-36 h; series mostly up to 46.1 µM; activity change, positive = activation: at the top concentration; also: nearly all actives have a fitted effect of over 55% in size; as to activity change, positive = activation: % of control where 0% means no effect
Excerpt: NIH Chemical Genomics Center [NCGC] NIH Molecular Libraries Probe Production centers Network [MLPCN] MLPCN Grant: R03 MH084179-01 Assay Submitter (PI): Elliot Androphy NCGC Assay Overview: Spinal muscular atrophy (SMA) is caused by insufficient levels of the survival motor neuron protein SMN. The SMN locus on chromosome 5q13 contains two inverted copies of SMN called SMN1 and SMN2 which are 99% identical at the amino acid level. SMN1 is a fully functional protein and SMN2 skips exon 7 90% of the time. Skipping of exon 7 produces non-functional protein product. 10% of the SMN2 protein includes exon 7 and is fully functional. In the SMA disease state, mutations in the SMN1 locus are the cause of the disease state. Because only 10% of SMN2 is of the fully functional form, it is not sufficient to overcome the deficiency produced by the loss of the SMN1 product. A therapy that either increase the amount of SMN2 product made or to increase the inclusion of exon 7 has been proposed for the treatment of SMA. We have designed an assay to identify small molecules that can increase the amount of functional SMN2 product by appending a luciferase reporter gene after the native SMN2 gene, such that inclusion of exon 7 in the expressed product places the luciferase sequence in frame, thus generating functional luciferase enzyme.
NCGC Assay Protocol Summary: This screen utilizes a luciferase reporter gene assay, combining the promoter and splicing based cassettes in tandem with the major portion of the native SMN2 cDNA, and then transfected into HEK293 cells. Compounds that increase luciferase signal presumably enhance expression of the functional SMN2 splice variant. Passaging media contained DMEM w/ glutamax (+phenol red) 10% FCS, 1x pen/strep, 200 ug/ml hygro, 1x sodium pyruvate. Assay media contained DMEM w/ glutamax (-phenol red) 10% FCS, 1x pen strep, 1x pyruvate Sequence, Parameter, Value, Description (1) Cells, […], 2000 cells/well, 1536 TC treated White solid bottom plate (2) Time, 10-12 hours, 37C 5% CO2 (3) Compound, 23 nl, MLSMR Library (4) Control Compound, 23 nL, Sodium butyrate st 4.5mM (final) conc (5) Time, 30-36 hours, 37C 5% CO2 (6) Reagent, 3 ul, One Glo (TM) from Promega (7) Time, 5-15 minutes, Room temp (8) Detector, Viewlux: luminescent read, 60 second integration, high speed 2x binning Keywords: Spinal muscular atrophy, SMA, SMN2, high throughput screening, MLSMR, MLPCN, NIH Roadmap, qHTS and NCGC
Potency is read from the fitted curve at half-maximal effect.

Structure (SMILES)	activity change, positive = activation	Potency
Cc1cc2c(cc1C)C(c1cccc(OC(C)C)c1)CC(=O)N2 (centres undefined)	5.65%	–
O=C(Nc1ccc(Br)cn1)c1ccc([N+](=O)[O-])cc1Cl	–	7.08 µM (active)
O=C(CSc1ccsc1[N+](=O)[O-])N1CCCCC1	4.74%	–
Cc1ccc2oc(=O)c3cnn(CC(=O)NCc4ccccc4Cl)c3c2c1	-0.578%	–
COc1ccc(-c2nc3ccccc3s2)cc1NC(=O)COc1ccccc1C	8.11%	–
Cc1cnc(NC(=O)C2CCCC2)s1	–	14.1 µM (active)
Cc1ccccc1CNC(=O)Cn1c(C)c2cnn(-c3ccccc3)c(=O)c2c1C	8.24%	–
CCC(=O)N1CCc2cc(S(=O)(=O)NC(CC(C)C)C(=O)NCCc3cccc(C)c3)ccc21 (centres undefined)	-12.6%	–
O=C(CSc1oc(-c2ccco2)nc1S(=O)(=O)c1ccccc1)c1ccc(Cl)cc1	5.8%	–
CN(c1ccc(C(=O)NCCC2=CCCCC2)cc1)S(C)(=O)=O	–	11.2 µM (active)
Cc1ccc2nc(CNC(=O)c3ccccc3)[nH]c2c1	–	11.2 µM (active)
Cn1c(NC(=O)c2ccc3c(c2)OCO3)cc(=O)n(C)c1=O	-6.43%	–
Nc1nc2c(ncn2[C@@H]2O[C@H](COP(=O)(O)OP(=O)(O)OP(=O)(O)O)[C@@H](O)C2O)c(=O)[nH]1 (some centres undefined)	1.43%	–
CCc1nnc(NC(=O)c2cccs2)s1	15%	–
COc1ccc(C2=Nc3cc(C)ccc3OC2)cc1	–	2.82 µM (active)
Cc1ccc(-n2c(C)cc(C(=O)CN3C(=O)C(=O)N(C4CCCC4)C3=O)c2C)cc1	-21.9%	–
COc1cc2nc(NCC(C)c3ccccc3)n3nc(-c4ccccc4)nc3c2cc1OC (centres undefined)	23.7%	–
Cc1nn(CC(=O)N2CCN(c3cccc(C(F)(F)F)c3)CC2)c(=O)c2cc3sccc3n12	-5.94%	–
COc1ccc(-c2nc3ccccc3o2)cc1NC(=O)c1cc([N+](=O)[O-])ccc1N1CCOCC1	12.9%	–
Cc1ccc(S(=O)(=O)n2nc(-c3ccc(Cl)cc3)nc2NCc2ccccc2)cc1	3.98%	–
O=C(O)CCCCc1nc2ccccc2s1	11.6%	–
COc1cc(/C=N/n2c(C)n[nH]c2=S)ccc1OCc1ccccc1	–	12.6 µM (active)
O=C(NNC(=S)Nc1ccc(Br)cc1Cl)c1ccco1	–	12.6 µM (active)
CCOc1ncccc1C(=O)OCc1cn2cc(Cl)ccc2n1	0.0582%	–
CS(=O)(=O)c1ccc2nc(NC(=O)C3CCCCC3)sc2c1	-13%	–
Cc1c(NS(=O)(=O)c2ccc(Cl)cc2)c(=O)n(-c2ccccc2)n1C	-0.0289%	–
CC(=NCC1CCCO1)c1c(O)[nH]c(=O)[nH]c1=O (centres undefined)	-2.32%	–

Structure (SMILES)	activity change, positive = activation	Potency
CCc1ccc(S(=O)(=O)c2nnn3c2nc(NCc2ccccc2OC)c2cc(Cl)ccc23)cc1	1.15%	–
O=C(c1ccc2c(c1)N(Cc1ccccc1F)C(=O)c1ccccc1S2(=O)=O)N1CCOCC1	8.82%	–
COc1ccc(Cn2cc(C(=O)c3ccc(C)cc3)c(=O)c3cc(OC)c(OC)cc32)cc1	-5.96%	–
NC(=O)COC(=O)/C=C/c1ccc2ccccc2n1	4.91%	–
CCOC(=O)c1ccc(N2C(=O)c3n[nH]c(-c4ccco4)c3C2c2ccc(O)cc2)cc1 (centres undefined)	-28.6%	–
CC(=O)Nc1ccc(-c2csc(NC(=O)Nc3ccccc3)n2)cc1	-80.3%	–
COC(=O)c1ccc(OC)c(Cn2c(=O)n(Cc3ccccc3)c(=O)c3c2c2cc(OC)ccc2n3C)c1	-3.23%	–
CCc1ccc(NC(=O)c2sc3nc4c(cc3c2N)CN(CC)CC4)cc1	-16.2%	–
COC(=O)c1ccc(NC(=O)c2cccc3c2C(=O)N(C2CCCCC2)C3)cc1	-3.88%	–
Cc1ccccc1-c1nc(CS(=O)(=O)CC(=O)Nc2cc(Cl)cc(Cl)c2)c(C)o1	2.55%	–
N#Cc1c(NC(=O)CCCl)sc2c1CCCCC2	3.56%	–
CCOC(=O)/C(C#N)=C/c1ccc(OCC(=O)Nc2ccccc2)c(OC)c1	22%	–
O=C(Cn1c(=O)n(-c2ccc(F)cc2)c(=O)c2sccc21)Nc1cccc(C(F)(F)F)c1	-1.67%	–
CCOc1cc(/C=C(\C#N)C(=O)Nc2ccccc2C)ccc1OCc1cc(=O)n2nc(CC)sc2n1	12.3%	–
COc1ccc(NC(=O)CSC2=Nc3ccccc3C3=NC(CC(=O)NCc4ccccc4OC)C(=O)N23)cc1Cl (centres undefined)	7.19%	–
CC(=O)c1sc(N2C(=O)c3oc4ccccc4c(=O)c3C2c2ccc(C)cc2)nc1C (centres undefined)	-8.25%	–
CC(=C/c1ccccc1)/C=N/NC(=O)c1cc(C)oc1C	–	15.8 µM (active)
CC(=O)Nc1ccc(NC(=O)CSc2nnc3c4cc(Br)ccc4n(C)c3n2)cc1	3.66%	–
O=C(O)c1ccc(COCC(F)(F)F)cc1	-1.27%	–
Cc1ccc2nc(-c3ccccc3)cc(C(=O)O)c2c1	-16.5%	–
O=C(NCC12CC3CC(CC(C3)C1)C2)c1cc2nc(-c3ccccc3)cc(C(F)(F)F)n2n1	1.79%	–
O=C(c1cnn2ccccc12)N1CCc2ccccc21	–	11.2 µM (active)
CC(C)(C)NC(=O)Cn1cnc2cc([N+](=O)[O-])ccc2c1=O	-7.49%	–
O=C(CSC(=S)N1CCOCC1)c1ccccc1	–	0.794 µM (active)
Cc1cc(NS(=O)(=O)c2ccc(NC(=O)c3ccccc3C)cc2)nc(C)n1	-6.19%	–
O=C(Nc1ccc2oc(-c3ccccc3F)nc2c1)c1ccco1	–	11.2 µM (active)
c1ccc(C2=Nc3cccc4cccc(c34)N2)cc1	-6.88%	–
